Data as given in the supplement of paper PMC7156485.
Several values for one entry are separate records, joined by “and”; a condition that tells them apart may be missing. Identical values can stand only once. ± gives the standard deviation of the averaged measurements.

Legend:
Settings in all cases: concentration: 10 µM; 24 h
HCC1569 [1] = test: cell number relative to DMSO (% of DMSO); higher = more cells (less growth inhibition / toxicity)
Summary of the method: (§1)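 Cells were seeded at 800 per well in 384-well plates with RPMI containing 10% FBS; both HCC1569 and TDF lines were used. Compounds were added at 10 µM for 24 h at 37 °C, in triplicate, before fixation in 3.7% formaldehyde and staining with a rabbit anti-H1.0 antibody, an AlexaFluor 647 secondary and DAPI. H1.0 nuclear intensity or cell number is reported as percent of the plate control using the median of replicates, and HCC1569 values were smoothed for positional effects.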

TDF [2] = test: as above
Summary of the method: as §1

TDF [3] = test: H1.0 immunofluorescence intensity relative to DMSO (% of DMSO); higher = stronger H1.0 induction, active = 120 or more
Summary of the method: as §1

HCC1569 [4] = test: H1.0 immunofluorescence intensity relative to DMSO (% of DMSO); higher = stronger H1.0 induction, active = 140 or more
Summary of the method: as §1
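For H1.0 immunofluorescence intensity relative to DMSO in this document: TDF is a line of transformed human dermal fibroblasts of mesenchymal origin.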
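For cell number relative to DMSO in this document: TDF denotes transformed human dermal fibroblasts of mesenchymal origin.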

SMILES	cell number (HCC1569 [1])	cell number (TDF [2])	H1.0 immunofluorescence intensity (TDF [3])	H1.0 immunofluorescence intensity (HCC1569 [4])
CC1CCC2C(C)C(OC(=O)CCC(=O)O)OC3OC4(C)CCC1C32OO4 (stereo not given) [Artesunate]	87.2 ± 1.8	88.2 ± 5.5	99.1 (inactive)	124 (inactive)
C[n+]1cc2c3c(ccc2c2ccc4cc5c(cc4c21)OCO5)OCO3 [Sanguinarine]	93.5	93.6	98.2 (inactive)	114 (inactive)
CCCCCCCCCCCCCCCCCCOCC(COP(=O)([O-])OCC[N+](C)(C)C)OC (stereo not given) [1-Octadecyl-2-methylglycero-3 PC]	105	100	96.6 (inactive)	101 (inactive)
CNC(=O)C1OC(n2cnc3c(NCc4cccc(I)c4)ncnc32)C(O)C1O (stereo not given)	102	114	87.4 (inactive)	82.1 (inactive)
Nc1ccn(C2OC(CO)C(O)C2(F)F)c(=O)n1 (stereo not given) [Gemcitabine]	74.8	42.4	122 (active)	96.6 (inactive)
O=C(O)Cc1c[nH]c2ccccc12 [Indole-3-acetic acid]	100	102	94.5 (inactive)	84.8 (inactive)
C[C@H](O)[C@H](O)[C@H]1CNc2[nH]c(N)nc(=O)c2N1.Cl.Cl	103	97.2	92.5 (inactive)	97 (inactive)
COc1cc2nccc(Oc3ccc(NC(=O)Nc4cc(C)on4)c(Cl)c3)c2cc1OC [Tivozanib]	79.2	101	99 (inactive)	116 (inactive)
CCOC(=O)C1=CC(OC(CC)CC)C(NC(C)=O)C(N)C1 (stereo not given) [Oseltamivir]	104	100	94 (inactive)	99.4 (inactive)
CC(C)CN(C)c1nc(N)c(C(=O)N=C(N)N)nc1Cl [5-(N-Methyl-N-isobutyl)amiloride]	100	92.3	106 (inactive)	101 (inactive)
O=C(O)CCC(=O)N1CCC[C@H]1C(=O)O [N-Succinyl-L-proline]	99.6	100	102 (inactive)	104 (inactive)
CN(C)CCOC(C)(c1ccccc1)c1ccccn1.O=C(O)CCC(=O)O (stereo not given) [Doxylamine succinate]	99.5	101	97.5 (inactive)	87.7 (inactive)
CC1CN(S(=O)(=O)c2cccc3cnccc23)CCN1.Cl.Cl (stereo not given)	111	109	86.2 (inactive)	81.1 (inactive)
O=C(O)C=Cc1cnc[nH]1 [4-Imidazoleacrylic acid]	101	107	97.2 (inactive)	108 (inactive)
O=c1c(O)c(-c2ccccc2O)oc2cc(O)cc(O)c12 [Datiscetin]	101	106	92.1 (inactive)	87.7 (inactive)
CCCCCCCCCCCCCCCC(=O)NCCc1ccc(O)c(O)c1 [Palmitoyl dopamine]	92.7	101	101 (inactive)	105 (inactive)
Cc1ccc(S(=O)(=O)C=CC#N)cc1	68.3 and 78.4	103 and 100	98.9 (inactive) and 92.5 (inactive)	191 (active) and 104 (inactive)
NCC(O)c1ccc(O)c(O)c1.O=C(O)C(O)C(O)C(=O)O (stereo not drawn) [Norepinephrine-(+)-tartrate L (-)]	100	99.2	91.4 (inactive)	105 (inactive)
Cc1ccc(C(=O)c2ccc(CC(=O)O)n2C)cc1 [Tolmetin]	101	99	104 (inactive)	104 (inactive)
COCCCCCCCCCCCC(=O)O [12-Methoxydodecanoic acid]	101 ± 1.2	95.9 ± 11	95.5 (inactive)	98.5 (inactive)
Cc1ccc(NC(=O)c2ccc(CN3CCN(C)CC3)cc2)cc1Nc1nc(-c2cccnc2)cs1 [Masatinib(AB1010)]	82.7	79.9	109 (inactive)	141 (active)
Cc1cnc(NC(=O)C2=C(O)c3ccccc3S(=O)(=O)N2C)s1 [Meloxicam]	103	105	96.1 (inactive)	104 (inactive)
CCC=CCC=CCC=CCC=CCC=CCC=CCCC(=O)O [Docosahexaenoic acid]	99.8 ± 4.3	97.5 ± 3.1	104 (inactive)	105 (inactive)
Br.CCSC(=N)N [S-Ethylisothiourea hydrobromide]	102	109	97.1 (inactive)	88 (inactive)
COC1C=COC2(C)Oc3c(C)c(O)c4c(O)c(cc([O-])c4c3C2=O)NC(=O)C(C)=CC=CC(C)C(O)C(C)C(O)C(C)C(OC(C)=O)C1C.[Na+] (stereo not given)	103	101	102 (inactive)	97.5 (inactive)
